# Measurements published in the supplement of paper PMC4466236.
# Over roughly 33,000 sequences, “E-score (dimensionless, -0.5 to 0.5)” has its median near -0.058; the highest 2% begin near 0.35. This excerpt belongs to a sample that is enriched for the highest values.
# System: MvaT
# Assay: PBM 8-mer E-score (mean of HK and ME arrays) (E-score (dimensionless, -0.5 to 0.5)); higher = stronger relative binding preference
# Experimental: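 Protein binding microarray: GST-tagged full-length MvaT (P. aeruginosa PAO1) bound to two universal double-stranded 60-mer arrays (ME and HK), each with a constant 25-mer primer and a variable 35-mer region covering all 8-mers. The 8-mer E-score (rank-based, range -0.5 to 0.5, >0.45 = specific binding) is the mean of the two arrays.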
row,Sequence,PBM 8-mer E-score
1,CACATATC,0.178
2,TCCTACGA,-0.0392
3,GCTATAAA,0.217
4,CAATTATA,0.414
5,CCTGCCTC,-0.249
6,CACTCGTC,-0.185
7,TCGTATAA,0.148
8,AAAATACT,0.272
9,AATTACAA,0.367
10,AAGTAGAC,0.0778
11,ATCATAAA,0.308
12,ACAGACTA,0.136
13,CCATCTGA,-0.117
14,AAAATAAG,0.331
15,AATTGGTG,0.0491
16,AACTACCA,0.17
17,ACTTTAAG,0.254
18,AATTTTAA,0.321
19,AACTTAAC,0.323
20,CCGAGACA,-0.0391
21,GTTATACA,0.281
22,GTATTATA,0.437
23,AATTAACT,0.354
24,TAAATTTA,0.414
25,AACCTGCT,-0.0689

row,Sequence,PBM 8-mer E-score
1,AAAGACCC,-0.224
2,ATACCGAG,-1.06e-05
3,CCCGGATA,-0.0749
4,CGCCGGCA,-0.168
5,AGCCGCAA,-0.0521
6,TCTATTAA,0.285
7,AAAATAGA,0.173
8,AATAACAC,0.331
9,AAATAACG,0.331
10,TGAATAAA,0.268
11,GACTTCAA,0.0947
12,AATAATAT,0.453
13,CCTGGGTC,-0.264
14,ACATATAA,0.446
15,ATTAACAC,0.328
16,ATAAATCG,0.255
17,CATATCAC,0.15
18,CACAGACG,-0.11
19,CTACGATC,0.0594
20,CTGTTATC,0.0487
21,AGACGAAC,-0.107
22,CTAATACA,0.325
23,CCGGATAC,-0.146
24,AAAAATTA,0.275
25,ATATTACC,0.293

row,Sequence,PBM 8-mer E-score
1,TAGTCACA,0.0578
2,ACGCGTCG,-0.0515
3,CATAACAA,0.0795
4,GCATTAAA,0.256
5,CGGCTTGA,-0.132
6,AAATATCT,0.277
7,ATATAATC,0.415
8,CCGCACGA,-0.13
9,AATAGTTA,0.387
10,CAGTTGCG,-0.0888
11,GACTAATA,0.297
12,CTAACTTC,0.168
13,CACCGGTG,-0.153
14,AACTAATT,0.401
15,AATATAGT,0.398
16,CTTGGACA,-0.17
17,GAGATATA,0.303
18,AATGTTAG,0.209
19,CGTTAGCA,-0.0988
20,ACAGTTAT,0.305
21,GTATCTTA,0.194
22,GGGTATTA,0.288
23,GATTCAGA,-0.0136
24,ATATTGTG,0.251
25,TAAGTTCA,0.353

row,Sequence,PBM 8-mer E-score
1,AGAATTAT,0.315
2,GTCGATCA,-0.174
3,CACATAAG,0.122
4,AAGGTGGG,-0.155
5,GTTTTAAA,0.282
6,GATTAAAC,0.191
7,ATTACTTA,0.334
8,GAATATTC,0.349
9,CTAAGTTA,0.352
10,ACATCTTC,0.185
11,AATGTTAA,0.387
12,ACACAAAT,0.237
13,AGTTAACG,0.204
14,AAGAAATT,0.26
15,ACTAACTA,0.381
16,ACCTTGCG,-0.0997
17,GATTATAC,0.223
18,ACATATTG,0.281
19,AGATTAAG,0.175
20,GTCATAAC,0.0325
21,ATCATATG,0.241
22,CTAATAGC,0.0517
23,CCAAACGC,-0.0718
24,GAAACTTA,0.235
25,ACCACATC,-0.0359

row,Sequence,PBM 8-mer E-score
1,AACACACA,0.187
2,GTTGCAAC,0.157
3,ACCTCTAC,-0.178
4,ACTATAAG,0.273
5,GTACTATA,0.329
6,GATTATGC,0.148
7,AAAAAGGT,-0.0123
8,GCCGCTCA,-0.105
9,CTAGTTAA,0.36
10,GCACATTA,0.19
11,AATTCTGA,0.0908
12,CATATTCA,0.184
13,GGATATTA,0.332
14,AACTTCAA,0.345
15,CATTTTAA,0.176
16,ACAGGGGT,-0.121
17,AGTATACC,0.234
18,ATTCAACG,0.0307
19,TATTAAAA,0.41
20,TCATACAA,0.0994
21,TAAAAATA,0.3
22,AGTAAAAT,0.308
23,TGTTAACA,0.33
24,CGTATTAA,0.35
25,ATACAATG,0.204

row,Sequence,PBM 8-mer E-score
1,GATTCTGA,-0.00658
2,AGGGGGAG,-0.246
3,AATTAATA,0.449
4,CACATACA,0.242
5,AACTATAA,0.382
6,AGATAAAG,0.0927
7,CTAATGTA,0.23
8,CAAACTAA,0.376
9,AGTTATAA,0.43
10,AAGAATAC,0.118
11,TATAATAA,0.477
12,CTAAATAC,0.232
13,ATTAATCG,0.336
14,CTATATTC,0.204
15,AAACTAAA,0.357
16,ATAATGTC,0.337
17,CAAGCAGA,-0.0444
18,AATATGAA,0.329
19,GTGTATTA,0.276
20,CATGTATA,0.264
21,GGTAATAA,0.335
22,ACTATTCT,0.208
23,ATACACAA,0.154
24,ACAGTGCA,-0.0545
25,AATAATTC,0.344

row,Sequence,PBM 8-mer E-score
1,AAGTTATC,0.256
2,CATATTTC,0.26
3,AGTAAATG,0.175
4,AAATAAAT,0.428
5,AGTAATGA,0.165
6,CTAAAATA,0.353
7,CAGGCCGG,-0.188
8,AAATACTT,0.246
9,AGATATCC,-0.0391
10,GAGGGATA,-0.0756
11,ACATACAA,0.362
12,CAATATTA,0.373
13,AATAAAAG,0.309
14,GAGCCGAC,-0.262
15,CTTAAATA,0.337
16,ATACTCGG,0.0138
17,CATTATTA,0.432
18,GAATAAGA,0.201
19,AATCTCGG,0.0949
20,AACCTCCC,-0.253
21,CATATCAA,0.174
22,AACTATTC,0.255
23,ATAAATAA,0.442
24,GCCGTCAC,-0.163
25,GTCCAATA,0.0714

row,Sequence,PBM 8-mer E-score
1,AATAAAAA,0.415
2,AATACTAT,0.297
3,AGTGGGCA,0.0126
4,CTACATTA,0.241
5,CACTATAA,0.312
6,TATTAGGA,0.247
7,GGGTAACC,-0.246
8,AATACAAG,0.208
9,GCATCGGA,-0.11
10,GTAAGTAA,0.207
11,CTATATAG,0.388
12,AACATTTG,0.103
13,ATGTTATA,0.442
14,ATAAGTAC,0.305
15,AGTAAATA,0.361
16,ACTATTTG,0.258
17,AGGCATCG,-0.134
18,AATGTTAC,0.186
19,TATCGAAA,0.144
20,AATAGAAG,0.0707
21,CGTGTCCA,-0.105
22,ATATATCG,0.442
23,AACAACTT,0.358
24,CAGGTGAG,-0.208
25,ATTTAAAT,0.474

row,Sequence,PBM 8-mer E-score
1,GTAGGGCA,-0.179
2,AATTGCAA,0.179
3,AGATAATC,0.136
4,ATGTTAAA,0.329
5,AGAATATA,0.378
6,CTGCATGC,-0.0882
7,ATAGTAAC,0.271
8,CTGATAAC,0.136
9,AAAAGTTC,0.277
10,CAACCCGA,-0.0421
11,AATTTATG,0.273
12,AACTACGG,0.0587
13,CACGGGGA,-0.0937
14,ATGCAGAA,0.0633
15,ATATACAC,0.336
16,GCATTTAA,0.326
17,GTTAATAA,0.377
18,ATACCCAG,0.103
19,ACTTTTAC,0.211
20,GACAGAAC,-0.0903
21,CAAATTAA,0.286
22,GAAATGAA,0.17
23,GATAATCA,0.176
24,ACGTATGA,-0.1
25,GTAAATAA,0.366

row,Sequence,PBM 8-mer E-score
1,GCTAATAA,0.338
2,CACATTAA,0.305
3,AATATTCC,0.375
4,ATTTTAAA,0.383
5,TACATACA,0.301
6,ACAAGGTA,-0.0731
7,AAAATTAC,0.149
8,AAGAAGAC,-0.0906
9,ATATGTTG,0.359
10,CTATAAAG,0.0669
11,ACTATTTC,0.201
12,ATTAAAGG,0.156
13,CAAAGATG,0.0517
14,AACAAATA,0.369
15,CTTTAATA,0.344
16,ACACGAGT,-0.0299
17,ATTAAACC,0.249
18,AGGAAGAG,-0.188
19,CAAAGTTA,0.265
20,ATAATTAT,0.467
21,CTATTAGC,0.136
22,ACATATAC,0.287
23,GCGTCGCC,-0.203
24,ATTTAAAC,0.398
25,CAATTTGG,0.0733

row,Sequence,PBM 8-mer E-score
1,CCATAATA,0.287
2,AAGTGACT,0.00519
3,GTAAATTA,0.391
4,GAAGTATA,0.263
5,AAGAATAT,0.316
6,AGCTAAGA,-0.0322
7,AGAATAAT,0.411
8,CATGATGC,-0.011
9,AAGATTGG,0.154
10,CTTAATCA,0.174
11,ATTGCGCA,0.111
12,AACTAATG,0.312
13,ATAAGTAA,0.371
14,CCTAAATA,0.226
15,AACATATC,0.286
16,ACTGTAAT,0.351
17,ATATATGG,0.42
18,ATGTAAAT,0.327
19,ACTTCTCC,0.2
20,TTAATAAA,0.432
21,ATAATTCA,0.325
22,ATAAAAAG,0.348
23,ATATAACG,0.406
24,AAATAATC,0.301
25,AAACTTAA,0.326

row,Sequence,PBM 8-mer E-score
1,AGTGTTTC,0.161
2,AAGCCGCT,-0.232
3,ATAAAAGG,0.119
4,ACGGGGAT,-0.00987
5,CATAACTA,0.286
6,ATAAATTA,0.42
7,ATTGGAGC,-0.00417
8,CATTCCCC,-0.183
9,AGAGGTCA,-0.266
10,CGTTATAC,0.21
11,ATGTGTTA,0.258
12,CAACCCTG,-0.133
13,CAATAATC,0.19
14,AATATTGC,0.307
15,AGGCCATC,-0.264
16,TGATAACA,0.16
17,GATTTAAC,0.245
18,CTAAATTA,0.336
19,GGATTTAA,0.283
20,TAAATGTA,0.359
21,CTTATTAA,0.362
22,AATTTAGA,0.183
23,CACGCCAG,-0.233
24,AATTATAG,0.37
25,AGATATAT,0.46

row,Sequence,PBM 8-mer E-score
1,ACTTTTTA,0.309
2,GTTTAACA,0.281
3,AACTGACG,0.0522
4,CATTATGA,0.214
5,CTTCACTC,-0.239
6,AGATTAAT,0.379
7,AAAAAGTA,0.154
8,ATAAATGC,0.279
9,ACTCATCA,0.0732
10,AACATTAT,0.34
11,CCTTATTC,0.189
12,ATGCGTCC,-0.205
13,CATAAATC,0.163
14,AAATGTAC,0.14
15,AGAAATAC,0.157
16,CTATTAAG,0.17
17,CGCTATTA,0.18
18,AATTTAAT,0.431
19,ATTTATAG,0.342
20,GCTTTAAA,0.249
21,CCGTGCCC,-0.184
22,TATAAGGA,0.348
23,CCATATAA,0.343
24,CTATATCC,0.123
25,ATAATACA,0.407

row,Sequence,PBM 8-mer E-score
1,AATATTGG,0.278
2,GTAATATA,0.436
3,GCAACGCA,-0.168
4,TCCTAACA,0.0526
5,CCTGTCCG,-0.203
6,CCTAATGA,-0.254
7,GGGCTGAA,-0.257
8,AAGTTTTA,0.318
9,ATACATAA,0.336
10,AACATATG,0.254
11,GATAAATC,0.137
12,CAACCATA,0.0988
13,TGAGTTAA,0.272
14,AAAGGTCA,-0.0376
15,GTTGCATA,0.0505
16,GAAATAAA,0.405
17,GATATAGC,0.127
18,CTTGTCGC,-0.147
19,TTGATAAA,0.253
20,CAATATAA,0.404
21,ATTTAAAA,0.377
22,CCCGGGGA,-0.299
23,ACAATTAG,0.315
24,GACCAACC,-0.0441
